TDP1 cell CPT: qHTS for Inhibitors of human tyrosyl-DNA phosphodiesterase 1 (TDP1): qHTS in cells in presence of CPT | actives 12% (n = 420,000) | AID 686979, 2013 | chicken DT40 Tdp1-/-;hTDP1 cells + 20 nM CPT, ATP luminescence, 48 h | Potency, µM (titrated, usually from 46.2 µM), for inactives: at the top dose activity change, negative = growth inhibition, actives largely listed as inhibitors; also: nearly all actives have a fitted effect of over 55% in size
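Cell growth measured by CellTiter-Glo luminescence after a minimum 48 h, 37 C compound exposure with 20 nM CPT in Tdp1-knockout DT40 cells stably expressing hTDP1, seeded 400/well; qHTS titration format.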
RORg inh: qHTS for inhibitors of ROR gamma transcriptional activity; actives 5.4% (n = 310,000); Potency, µM (titrated, usually from 53.6 µM), without a hit: at the highest dose activity change, negative = inhibition, actives largely listed as inhibitors; Nuclear receptor ROR-gamma (Mus musculus), P51450; Drosophila S2 Gal4-RORgamma UAS-luciferase reporter, 20 h; also: nearly all actives have a fitted effect of over 60% in size
Target sequence (P51450 whole entry, looked up, the tested form may be a part): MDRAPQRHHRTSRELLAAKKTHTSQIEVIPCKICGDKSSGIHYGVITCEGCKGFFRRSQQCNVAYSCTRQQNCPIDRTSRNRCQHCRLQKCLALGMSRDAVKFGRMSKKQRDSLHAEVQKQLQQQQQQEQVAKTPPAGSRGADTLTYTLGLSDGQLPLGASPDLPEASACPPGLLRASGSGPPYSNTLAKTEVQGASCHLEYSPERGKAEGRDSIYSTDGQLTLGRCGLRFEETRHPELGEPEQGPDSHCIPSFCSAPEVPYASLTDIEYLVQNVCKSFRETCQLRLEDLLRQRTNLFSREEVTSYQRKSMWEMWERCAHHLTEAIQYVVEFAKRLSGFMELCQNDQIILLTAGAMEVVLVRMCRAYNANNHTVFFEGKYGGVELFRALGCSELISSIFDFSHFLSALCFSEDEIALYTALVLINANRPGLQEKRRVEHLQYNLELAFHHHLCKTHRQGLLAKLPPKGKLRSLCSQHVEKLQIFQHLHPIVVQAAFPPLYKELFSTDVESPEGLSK
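Drosophila S2 cells stably expressing Gal4-DBD/mouse RORγ fusion under metallothionein promoter plus UAS-luciferase; compound 1 h, then 700 uM CuSO4 induction for 20 h at ambient temperature; inhibition read as reduced luminescence.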
DT40 TDP1 no CPT: qHTS for Inhibitors of human tyrosyl-DNA phosphodiesterase 1 (TDP1): qHTS in cells in absence of CPT; DT40 Tdp1-/- hTDP1 cells, no CPT, ATP luminescence, 48 h; Potency, µM (doses to about 46.2 µM), without a hit: at the top dose activity change, negative = growth inhibition, most hits filed as inhibitors; actives 15% (n = 420,000); also: nearly all actives have a fitted effect of over 55% in size
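A cellular qHTS used chicken DT40 cells lacking endogenous Tdp1 but carrying stably transfected human TDP1. Compounds were applied without camptothecin, and cell growth kinetics were judged by ATP-dependent luminescence after ≥48 hr.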
ALOX12 inh: Primary qHTS assay for inhibitors of human arachidonate 12S-lipoxygenase (ALOX12): Round 2. purified 12hLO, xylenol orange hydroperoxide absorbance. actives 1.1% (n = 580,000). Polyunsaturated fatty acid lipoxygenase ALOX12 (Homo sapiens), P18054. Potency, µM (titrated, usually from 108 µM), inactives show at the highest dose activity change, negative = inhibition, most hits filed as inhibitors
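Hydroperoxide product was detected by ferrous iron/xylenol orange as the 573 to 405 nm absorbance ratio. Arachidonic acid at 40 uM (final) was turned over for 30 min at room temperature by 150 nM human 12hLO, pH 7.0 Hepes buffer, after 15 min compound preincubation.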
Gal4-VP16 FLuc: VP16 counterscreen qHTS for inhibitors of ROR gamma transcriptional activity | actives 3.5% (n = 310,000) | Drosophila S2 Gal4-VP16 UAS-luciferase, luminescence, 20 h | AID 2546, 2010 | Potency, µM (top dose mostly 53.6 µM), for the others: at the highest dose activity, negative = inhibition, most hits filed as inhibitors;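 also: Gal4-VP16 expression switched on by copper sulfate through the metallothionein promoter; nearly all actives have a fitted effect of over 50% in size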
ELG1 DNA repair: qHTS screen for small molecules that inhibit ELG1-dependent DNA repair in human embryonic kidney (HEK293T) cells expressing luciferase-tagged ELG1; HEK293T ELG1-luciferase reporter, luminescence, 16 h; DNA damage induced by 5-fluorouridine; Potency, µM (series often up to 46.1 µM), for the others: top-dose activity change, negative = inhibition, usual class: inhibitors; actives 2.3% (n = 330,000); AID 504467, 2011; also: nearly all actives have a fitted effect of over 55% in size
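Reporter activity after DNA damage by 5-fluorouridine is monitored. Compound-treated cells incubate 16 hr at 37 °C, then ONE-Glo is added for 30 min before luminescence reading.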
An asterisk follows results filed as active; ? = inconclusive; nt = no result given; [ ] = dose if it differs, or a comment. Rows were chosen to be rich in hits. Some 15% of all compounds tested hit in one or more screens of this group. Calls follow the shape of the dose curve; as a rule, active = well fitted curve in the direction sought with a large enough effect; inconclusive = small, poorly fitted or top-dose-only effect, or another doubt; inactive = no such curve, though single readings can be large; an effect the other way counts as inactive or inconclusive. % is scaled to controls: 0 for no effect and ±100 for the full control effect; potency is read from the fitted curve at half-maximal effect.

SMILES | TDP1 cell CPT | RORg inh | DT40 TDP1 no CPT | ALOX12 inh | Gal4-VP16 FLuc | ELG1 DNA repair
CCOc1ccc(S(=O)(=O)Nc2ccc(S(=O)(=O)N3CCCC3)cc2)cc1 | 3% | 3% | -7% | -17% | 5% | -5%
CCOC(=O)c1c(-c2ccccc2)oc2ccc(N(C(C)=O)S(=O)(=O)c3ccccc3)cc12 | ? | nt | ? | -17% | nt | nt
COc1ccc(OC)c(NC(=O)C2(C)CCN2Cc2ccccc2Cl)c1 (stereo not given) | ? | nt | ? | 29% | nt | nt
CC(=O)NNC(=S)Nc1cccc(C(F)(F)F)c1 | nt | nt | nt | -2% | nt | nt
Cc1ccc(CSC2=NS(=O)(=O)c3ccccc32)cc1 | 8.9µM* | nt | 11µM* | nt | nt | nt
O=C(Cn1ncc(Cl)c(Cl)c1=O)N1CCc2ccccc21 | 4.6µM* | ? | 6.5µM* | 0% | ? | ?
Cc1ccccc1NC(=O)c1ccc(CN2CCC(Cc3ccccc3)CC2)cc1 | ? | 3% | 21µM* | -25% | 3% | -14%
COc1cc2[nH]c(=S)nc(NCc3ccccn3)c2cc1OC | 18% | -23% | -4% | -10% | 3% | 5%
COc1ccc(C/C(C)=N/NC(=S)Nc2ccc(Cl)cc2)cc1 | 15µM* | 11µM* | 12µM* | 0% | ? | -4%
COc1ccc(CN(C)Cc2nc3scc(-c4ccccc4)c3c(=O)[nH]2)cc1OC | 13µM* | 1.4µM* | 6.5µM* | 6% | 2.5µM* | 16µM*
CC(=O)Nc1ccc2c(c1)N(C(C)=O)c1ccccc1CC2 | 10% | 10% | -1% | ? | -12% | 21µM*
Cc1ccc(C(=O)N(C)C2CCCCC2)cc1I | nt | nt | nt | -10% | nt | nt
N#CCC(=O)N/N=C\c1cc(Br)ccc1OC/C=C/c1ccccc1 | 15µM* | 0% | 26µM* | 12% | 14% | ?
Cc1nnc([C@@H]2CC(F)(F)CN2C(=O)c2ccco2)o1 | nt | nt | nt | 22% | nt | nt
OCC(CO)(CO)N=Cc1c(O)ccc2ccccc12 | ? | -17% | ? | -29% | -6% | -6%
CCCCC(=O)Oc1ccc(C2C3=C(CC(C)(C)CC3=O)OC3=C2C(=O)CC(C)(C)C3)cc1OC | nt | nt | nt | 9% | nt | nt
Cc1cccc(-n2ccnc2SC2CCCCC2=O)c1C (stereo not given) | nt | nt | nt | -18% | nt | nt
CN(C)c1ccc(NC(=S)c2ccccn2)cc1 | 4.6µM* | 0.28µM* | 5.2µM* | ? | 0.63µM* | ?
Cc1ccc(S(=O)(=O)/N=C(/Nc2ccc([N+](=O)[O-])cc2)c2ccccc2)cc1 | 2% | 27% | ? | 45µM* | -2% | ?
CCCc1cc(=O)n2[nH]cc(-c3ccc(Cl)cc3)c2n1 | 5.8µM* | 4.5µM* | 5.8µM* | 0% | 3.2µM* | ?
CCOc1ccc(-c2nc3cc(NC(=O)COc4ccccc4C)ccc3o2)cc1 | nt | nt | nt | -5% | nt | nt
CCOC(=O)C1=CC[C@@H](c2ccccc2)C(C#N)(C#N)[C@H]1/C=C/c1ccccc1 | nt | nt | nt | 2% | nt | nt
CCn1cc(S(=O)(=O)N2CCCCC2c2nc(CCOc3ccc(F)cc3)no2)cn1 (stereo not given) | nt | nt | nt | 30% | nt | nt
O=C(N/N=C/c1c[nH]c2ccccc12)c1sc2ccccc2c1Cl | -3% | ? | ? | 14% | ? | ?
Cc1ccc2nc(CO[C@H]3CN(Cc4ccc(C(F)(F)F)cc4)C[C@H]3F)[nH]c2c1 | nt | nt | nt | 24%[176 µM] | nt | nt
SMILES | TDP1 cell CPT | RORg inh | DT40 TDP1 no CPT | ALOX12 inh | Gal4-VP16 FLuc | ELG1 DNA repair
O=C(Nc1nnc(-c2cccs2)o1)c1cccc(F)c1 | 4.6µM* | nt | 7.3µM* | 0% | nt | nt
N#Cc1ccc(S(=O)(=O)N2CCC3(CC2)CC2C(=O)NCCN2C3)cc1 (stereo not given) | nt | nt | nt | 60% | nt | nt
COc1ccc(C(OCC(O)CN(C)C2CCCCC2)c2ccc(OC)cc2)cc1 (stereo not given) | 16µM* | -31% | ? | -3% | 6% | 11%
Cc1[nH]n(-c2ccccc2)c(=O)c1C(=O)c1ccc(Cl)cc1 | ? | 11µM* | ? | ? | 6% | ?
CC(C)(C)C(=O)NC(=S)Nc1ccc(Cc2ccncc2)cc1 | ? | 13µM* | ? | 5% | 13µM* | ?
CSc1sc(C(=O)NC(=O)NCc2ccncc2)c(C)c1-c1ccon1 | ? | 4% | 16µM* | -15% | 2% | ?
O=C(NCc1ccccn1)/C(=N/O)c1ccccc1 | 15µM* | 10µM* | 15µM* | 1% | -24% | ?
CC(C)OC(=S)N/C(=N\S(=O)(=O)c1ccccc1)c1ccccc1 | 7% | 0.45µM* | -1% | -14% | 22%[0.365 µM] | 14%
CCCO/N=C1/C(=O)N(c2ccccc2)c2ccccc21 | 13µM* | 11% | 23µM* | 9% | -14% | 8%
CCOC(=O)c1cc(Br)c(=O)n2ccccc12 | -15% | -7% | ? | ? | ? | ?
CCN(CC)CCOc1nnc(-c2ccc(C)cc2)c2ccccc12 | ? | 2% | 15µM* | 0% | ? | -5%
COCC1CN(C(C)=O)CC12CCN(Cc1cccc(OC)c1)CC2 (stereo not given) | nt | nt | nt | 41% | nt | nt
Cn1cccc1C(=O)N1CCCN(C(=O)C2CC2)C(c2ccccc2)CC(=O)NCC1 (stereo not given) | nt | nt | nt | 14% | nt | nt
CC(=O)c1cc(-c2ccc(F)cc2)n(CCC(=O)Nc2cccnc2)c1C | 0% | -5% | -17% | -5% | -6% | 6%
COc1cc(OC)c(N(C)S(=O)(=O)c2cccc(C(=O)NC(C)C3CC4CCC3C4)c2)cc1Cl (stereo not given) | 18µM* | 4% | 23µM* | -7% | 0% | -10%
